# Experimental data published in PubChem BioAssay (NCATS).
# Inconclusive results are not listed. Unmarked numbers belong to inactive results. Activity calls are given as the source filed them. The call rests on the fitted dose curve; in most records, active means well fitted inhibition curve with a large enough effect; inconclusive means small, poorly fitted or top-dose-only effect; inactive means no such curve, though single readings can be large or run the other way.
# Assay: Primary qHTS for inhibitors of nuclear receptor binding SET domain protein 2 (NSD2) in an RCH-ACV wild type WT cells (2C) (AID 1645877); further: nearly all actives have a fitted effect of over 70% in size
# Conditions: RCH-ACV (leukaemia line) NSD2 WT (2C) viability, CellTiter-Glo, 72 h; series mostly up to 44.9 µM; activity change, negative = cell killing: at the top concentration
# On the % scale 0 is the no-effect control and ±100 the full control effect; potency means the concentration at half of the fitted maximal effect.
SMILES,Potency,outcome,"activity change, negative = cell killing"
OC1C=C2C3CN(Cc4cc5c(cc43)OCO5)C2CC1O (stereo not drawn),7280 nM (active),,
CN[C@@H]1[C@H](O[C@H]2[C@H](O[C@@H]3[C@@H](O)[C@H](O)[C@@H](N=C(N)N)[C@H](O)[C@H]3N=C(N)N)O[C@@H](C)[C@]2(O)CO)O[C@@H](CO)[C@H](O)[C@H]1O,,inactive,
C=C[C@@]12COC(=O)C(=C)[C@@H]1[C@@H](O)[C@H](C(=C)C(=O)OC)[C@@H](O)C2,,,-94.1%
CC(=O)O[C@@]12CO[C@@H]1C[C@H](O)[C@@]1(C)C(=O)[C@H](O)C3=C(C)[C@@H](OC(=O)[C@H](O)[C@@H](NC(=O)OC(C)(C)C)c4ccccc4)C[C@@](O)([C@@H](OC(=O)c4ccccc4)C12)C3(C)C (stereo partly drawn),3.2 nM (active),,
C/C=C(\C)[C@@H]1C(C)=C[C@@H]2[C@H]([C@@H]1/C=C/C=C/C(=O)O)[C@@H](C)CC[C@@H]2O,4010 nM (active),,
C=C(C)C(=O)OC1CC2(C)OC(=CC2=O)C(=C)CC2OC(=O)C(=C)C12 (stereo not drawn),253 nM (active),,
C/C1=C/CCC2=CC(OC2=O)C(C)(C)/C=C/C1=O (stereo not drawn),459 nM (active),,
CC1(C)CCCC2(C)C1C(OC(=O)/C=C/C=C/C=O)C=C1COC(=O)C12O (stereo not drawn),3550 nM (active),,
C=C1C(=O)O[C@@H]2C[C@H](C)[C@@H]3CC(=O)C(C)=C3C[C@H]12,2580 nM (active),,
OC[C@H]1O[C@@H](OC/C=C/c2ccc(O)cc2)[C@H](O)[C@@H](O)[C@@H]1O,,,-36.3%
O=C(NO)c1cnc(N2CCN(S(=O)(=O)c3ccc4ccccc4c3)CC2)nc1,252 nM (active),,
CC(C)C[C@@H]1NC(=O)[C@@H](Cc2ccccc2)NC(=O)C(CCCCCC(=O)C2CO2)NC(=O)[C@@H]2CCCCN2C1=O (stereo partly drawn),25.2 nM (active),,
C#Cc1cccc(Nc2nc3cc(C(=O)O)ccc3c3cncnc23)c1,2580 nM (active),,
CN(C)C(=O)COC(=O)c1cc(-c2ccc(C3CCNCC3)cc2)c2ccc(-c3ccc(C(F)(F)F)cc3)cc2c1,4590 nM (active),,
Nc1nc(Nc2ccc3c(c2)CCC(N2CCCC2)CC3)nn1-c1cc2c(nn1)-c1ccccc1CCC2 (stereo not drawn),1450 nM (active),,
CC(=O)O[C@H]1CC2C(COC(=O)CC(C)C)=CO[C@@H](OC(=O)CC(C)C)C2[C@]12CO2 (stereo partly drawn),3550 nM (active),,
C=C1C(=O)O[C@H]2C3=C(C)CCC[C@]3(C)C(=O)C[C@@H]12,1290 nM (active),,
COCCNCc1ccc(-c2cc3nccc(Oc4ccc(NC(=O)C5(C(=O)Nc6ccc(F)cc6)CC5)cc4F)c3s2)nc1,2630 nM (active),,
COC(=O)N1CC2(CC2)C[C@H](C(=O)NO)[C@H]1C(=O)N1CCN(c2ccccc2)CC1,,,-11.4%
COc1ccccc1S(=O)(=O)Nc1ccc2c(c1)CN(C)C(=O)N2,1630 nM (active),,
Cc1cc2c(F)c(Oc3ncnn4cc(OCC(C)OC(=O)C(C)N)c(C)c34)ccc2[nH]1 (stereo not drawn),8330 nM (active),,
CCc1c[nH]c2ncnc(N3CC[C@](N)(CNC(=O)c4ccc(F)cc4F)C3)c12,3650 nM (active),,
COC(=O)C[C@H]1[C@]2(C)C3=C(C)[C@H](c4ccoc4)C[C@H]3O[C@@H]2[C@H](O)C2[C@](C)(C(=O)OC)C=CC(=O)[C@@]21C (stereo partly drawn),,,-21.3% [at 17.3 µM]
CN(CC1COCCO1)S(=O)(=O)Nc1ccc2ccc3ncc(-c4cnn(C)c4)cc3c(=O)c2c1 (stereo not drawn),9160 nM (active),,
C=C1C(=O)O[C@@H]2C3C(=C(C)[C@@H](O)[C@@H](OC(=O)/C(=C/C)COC(C)=O)[C@@H]12)C(=O)[C@H]1O[C@@]31C (stereo partly drawn),1590 nM (active),,
CNc1nc(Nc2ccc(C(=O)N3CCOCC3)cc2OC)nc2[nH]cc(Cl)c12,2900 nM (active),,
O=S(=O)(NCc1ccccn1)c1ccc(Br)c2ccccc12,,,-22.2%
COc1ccc(C2Oc3c(OC)cc(CCCO)cc3C2COC2OC(CO)C(O)C(O)C2O)cc1OC (stereo not drawn),,,-19% [at 17.3 µM]
